Inconclusive results are not listed. Calls of active or inactive are those of the source. Unless noted, how the calls were made is not given here.

Data on nine compounds can be found in PubChem BioAssay (NCATS).

The nature of assay [1]: qHTS Assay for Identifying Gametocytocidal Compounds (AID 743244; active means well fitted curve in the direction sought with a large enough effect; an effect the other way counts as inactive or inconclusive; further: potency means the concentration at half of the fitted maximal effect;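 on max response: on the % scale 0 is the no-effect control and ±100 the full control effect; actives lower the fluorescent signal which means gametocytes are killed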). The conditions noted are these: P. falciparum 3D7 stage III-V gametocytes, alamarBlue, 72 h; max response: stronger effect = lower value. In short, it runs like this: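 P. falciparum 3D7 stage III–V gametocytes (20,000 cells/well) were exposed to compounds for 72 h at 37 °C, 5% CO2. AlamarBlue was then added for 24 h; decreased resorufin fluorescence (Ex 525/Em 598 nm) indicated loss of viability.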
Background: qHTS replaces the single test concentration by a dilution series.

A short description of assay [2]: qHTS profiling for inhibitors of Plasmodium falciparum (3D7) proliferation (AID 743322).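 Further: infected erythrocytes exposed to compound for 72 h before lysis; 100% = DMSO vehicle wells and 0% = 0.29 µM artemisinin.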 The conditions noted are these: P. falciparum 3D7 proliferation; at 28.7 µM (top of the series). Put shortly: (§1)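 Parasite DNA was quantified by SYBR Green I fluorescence (ex 485, em 535 nm) after overnight lysis in saponin/Triton buffer at room temperature. Cultures at 0.3% parasitemia and 2.5% hematocrit were first exposed to compound for 72 h at 37 C; signals were normalised to artemisinin (0.29 uM) and vehicle wells.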

Assay [3] can be described thus: qHTS profiling for inhibitors of Plasmodium falciparum (DD2) proliferation (AID 743323). The conditions noted are these: lower = more inhibition; at 28.7 µM (top of the series). In short, it runs like this:
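Parasite proliferation measured via DNA-dye fluorescence, as uninfected erythrocytes lack DNA. Cultures at 0.3% parasitemia and 2.5% hematocrit incubated 72 h with compound; signal scaled between vehicle and 0.29 uM artemisinin wells.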

Assay [4] is described as follows: qHTS profiling for inhibitors of Plasmodium falciparum (HB3) proliferation (AID 743324; active means well fitted curve in the direction sought with a large enough effect; an effect the other way counts as inactive or inconclusive;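 further: 100% = DMSO vehicle wells and 0% = artemisinin-treated control wells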). The conditions noted are these: Plasmodium falciparum HB3 blood-stage proliferation; at 28.7 µM (top of the series). Put shortly: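 SYBR Green fluorescence (485 ex/535 em) of lysed cultures, incubated overnight at room temperature in the dark, quantifies parasite DNA. Infected erythrocytes at 0.3% parasitemia and 2.5% hematocrit were exposed 72 h; values normalized to DMSO and 0.29 uM artemisinin controls.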

Assay [5] is described as follows: qHTS profiling of the MIPE4 collection as inhibitors of Plasmodium falciparum (3D7) proliferation (AID 743344).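 Further: scaled between DMSO vehicle wells and 0.29 µM artemisinin as full inhibition.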 The conditions noted are these: P. falciparum 3D7 in erythrocytes, SYBR Green DNA fluorescence, 72 h; at 28.5 µM (top of the series) unless noted. In short, it runs like this:
as §1

The nature of assay [6]: qHTS profiling of the MIPE4 collection as inhibitors of Plasmodium falciparum (DD2) proliferation (AID 743345). As to conditions: P. falciparum Dd2 in erythrocytes, SYBR Green DNA, 72 h; at 28.5 µM (top of the series) unless noted. In short, it runs like this:
as §1

Assay [7] can be described thus: qHTS profiling of the MIPE4 collection as inhibitors of Plasmodium falciparum (DD2) proliferation (Rep 2) (AID 743346). The conditions noted are these: P. falciparum Dd2 in erythrocytes, SYBR Green DNA, 72 h; at 28.5 µM (top of the series) unless noted. In short, it runs like this:
as §1

The nature of assay [8]: qHTS profiling of the MIPE4 collection as inhibitors of Plasmodium falciparum (HB3) proliferation (AID 743347).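 Further: plate controls were DMSO vehicle wells for no effect and artemisinin wells for full effect.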 As to conditions: P. falciparum HB3 in erythrocytes, SYBR Green DNA, 72 h; at 28.5 µM (top of the series) unless noted. Put shortly: as §1
Assay [9] is described as follows: High-throughput drug toxicity screening in the BPDCN cell line Gen2.2 (AID 1224824).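 Further: cells exposed to compounds for 48 h before reading.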 The conditions noted are these: Gen2.2 BPDCN cells; at 45.8 µM (top of the series) unless noted. Put shortly: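 Seed 500 exponentially growing Gen2.2 cells/well; add compounds by pin tool; incubate 48 h, 37 °C, 5% CO2; add CellTiter-Glo, 15 min RT; read luminescence. % activity vs DMSO (100%) and bortezomib (0%).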

The nature of assay [10]: High-throughput drug toxicity screening in the BPDCN cell line Cal-1 (AID 1224825). The conditions noted are these: Cal-1 BPDCN cell viability, qHTS; at 45.8 µM (top of the series) unless noted. Put shortly:
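Viability of the BPDCN line Cal-1 is measured as ATP-based luminescence (CellTiter-Glo) following 48 h incubation with compounds. Percent activity uses DMSO-treated wells as 100% and 9.2 uM bortezomib as 0%.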

Assay [11] can be described thus: qHTS assay for measurement of the activity of small molecule inhibitors on Zika virus induced Caspase-3 activity in human iPSC derived neural progenitor cells (hNPCs) (AID 1224857; active means well fitted curve in the direction sought with a large enough effect; an effect the other way counts as inactive or inconclusive; further: nearly all actives have a fitted effect of over 65% in size; further: potency means the concentration at half of the fitted maximal effect). As to conditions: hNPCs ZIKV-induced caspase-3/7, Caspase-Glo luminescence, 6 h; series mostly up to 45.7 µM. Put shortly:
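hNPCs seeded 350 cells/well, cultured 16–20 h; compounds added 1 h before ZIKV (2 FFU/cell), 37 C 6 h. Caspase-Glo 3/7 luminescence after 30 min RT; % inhibition from induction scaled to uninfected (0%) and infected (100%) wells.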

A short description of assay [12]: qHTS assay for measurement of the activity of small molecule inhibitors on Zika virus induced Caspase-3 activity in human astrocytoma cells (AID 1224859; active means well fitted curve in the direction sought with a large enough effect; an effect the other way counts as inactive or inconclusive;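 further: plate controls were ZIKV-infected untreated cells for no effect and uninfected cells for full effect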). As to conditions: SNB-19 ZIKV-induced caspase-3/7, luminescence, 6 h; series mostly up to 45.7 µM. Put shortly:
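Luminescence read-out (Caspase-Glo 3/7, 30 min RT) of caspase activity in SNB-19 cells infected 6 h with ZIKV, 2 FFU/cell, after 1 h compound pretreatment; % inhibition from induction normalised to uninfected (0%) and infected (100%) wells.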

On to `CC1=C(CO)C(=O)O[C@@H]([C@@H](C)[C@H]2CC[C@H]3[C@@H]4C[C@H]5O[C@]56[C@@H](O)C=CC(=O)[C@]6(C)[C@@H]4CC[C@]23C)C1`, for which the results for the Potency in assay [1] and in assay [11] were 0.372 µM (active) and 9.35 µM (active), respectively. Further, the remaining parasite growth % (stronger effect = lower value) in assay [2] is -1.7%. In [3], the activity, percent of control was -0.497%. Besides, in assay [4], the remaining proliferation (% of control), lower = more inhibition was -0.146%. In [5], this compound registered a parasite growth, % of DMSO control of 6.08%. This compound returned a parasite growth remaining, % of DMSO control (lower = more inhibition) in assay [6] of 7.1%. This compound displayed a parasite growth, % of control (lower = inhibition) in [7] of 7.54%. This compound gave a growth, % of control in [8] of 3.14%. For the same compound, the cell viability, % of control (lower = more cytotoxic) in [9] turned out to be 3.38%. In addition, the viability (% of control) in assay [10] was 1.9%. Also, the Potency entry in assay [12] is “inactive”.
Regarding `C=C1C(=CC=C2CCCC3(C)[C@@H]([C@H](C)C=CC=CC(O)(CC)CC)CC[C@@H]23)C[C@@H](O)C[C@@H]1O` (some centres undefined), the max response in [1] was -8.25% (inactive). Also, the remaining parasite growth % (stronger effect = lower value) in assay [2] is 65.1%. For the same compound, in assay [3], the activity, percent of control amounted to 71.5%. In addition, in assay [4], the remaining proliferation (% of control), lower = more inhibition was found to be 20.6%. In assay [5], this compound displayed a parasite growth, % of DMSO control of 17.5%. Further, the parasite growth remaining, % of DMSO control (lower = more inhibition) in assay [6] is 83.6%. The parasite growth, % of control (lower = inhibition) in assay [7] stood at 12.7%. In assay [8], this compound gave a growth, % of control of 15%. In assay [9], this compound yielded a cell viability, % of control (lower = more cytotoxic) of 17.9%. Besides, in assay [10], the viability (% of control) came out at 6.44%. Further, the Potency result in [11] and in assay [12] was “inactive” in each case.
On to `CCN1CCN(Cc2ccc(-c3cc4c(N[C@H](C)c5ccccc5)ncnc4[nH]3)cc2)CC1`, for which the Potency in assay [1] is 23.5 µM (active). The remaining parasite growth % (stronger effect = lower value) in assay [2] is -0.0025%. Besides, the activity, percent of control in assay [3] is 1.84%. For the same compound, in assay [4], the remaining proliferation (% of control), lower = more inhibition came to 0.0196%. Besides, in [5], the parasite growth, % of DMSO control amounted to 5.16%. Besides, the parasite growth remaining, % of DMSO control (lower = more inhibition) in assay [6] was found to be 8.31%. The compound further displayed a parasite growth, % of control (lower = inhibition) in [7] of 7.53%. The compound also registered a growth, % of control in [8] of 8.9%. Also, the cell viability, % of control (lower = more cytotoxic) in assay [9] worked out at 42.9%. The compound also registered a viability (% of control) in [10] of 6.05%. The Potency result in [11] and in assay [12] was “inactive” in each case.
Regarding `CC[C@@H]1C(=O)N(C)c2cnc(Nc3ccc(C(=O)NC4CCN(C)CC4)cc3OC)nc2N1C1CCCC1`, the Potency in assay [1] was 2.35 µM (active). The remaining parasite growth % (stronger effect = lower value) in assay [2] was 0.0061%. The activity, percent of control in assay [3] was found to be 0.0959%. Further, the remaining proliferation (% of control), lower = more inhibition in assay [4] is -0.331%. In assay [5], this compound had a parasite growth, % of DMSO control of 4.91%. The compound further showed a parasite growth remaining, % of DMSO control (lower = more inhibition) in assay [6] of 6.75%. In [7], this compound displayed a parasite growth, % of control (lower = inhibition) of 17.2%. In [8], this compound yielded a growth, % of control of 6.34%. For the same compound, the cell viability, % of control (lower = more cytotoxic) in [9] was 4.74%. This compound also showed a viability (% of control) in [10] of 2.57%. Besides, the Potency result in [11] and in assay [12] was “inactive” in each case.
Turning to `COc1cc2c(Nc3ccc(NC(=O)c4ccccc4)cc3)ncnc2cc1OCCCN1CCOCC1`, the max response in assay [1] was -17.9% (inactive). Moreover, in [2], the remaining parasite growth % (stronger effect = lower value) amounted to 2.34%. In addition, in [3], the activity, percent of control was found to be 15.5%. Further, the remaining proliferation (% of control), lower = more inhibition in [4] is 3.78%. The compound also yielded a parasite growth, % of DMSO control in [5] of 10.3%. Also, in assay [6], the parasite growth remaining, % of DMSO control (lower = more inhibition) came to 21.6%. Moreover, the parasite growth, % of control (lower = inhibition) in [7] stood at 30%. Further, the cell viability, % of control (lower = more cytotoxic) in assay [9] was found to be 4.68%. Also, in assay [10], the viability (% of control) was 2.4%. The Potency result in [11] and in assay [12] was “inactive” each time.
As for `CC(C)(C)OC(=O)Nc1ccc(-c2cc(C(=O)NCCCCCCC(=O)NO)no2)cc1`, the Potency in [1] was 9.35 µM (active). Further, the remaining parasite growth % (stronger effect = lower value) in assay [2] was -1.38%. The activity, percent of control in [3] was -0.213%. For the same compound, in assay [4], the remaining proliferation (% of control), lower = more inhibition was 0.579%. The compound further registered a parasite growth, % of DMSO control in assay [5] of 4.81%. Moreover, the parasite growth remaining, % of DMSO control (lower = more inhibition) in assay [6] is 6.42%. This compound also yielded a parasite growth, % of control (lower = inhibition) in assay [7] of 12.7%. Also, the growth, % of control in assay [8] stood at 3.96%. This compound also had a cell viability, % of control (lower = more cytotoxic) in assay [9] of 4.96%. The viability (% of control) in assay [10] came to 3.94%. Also, the Potency entry in [11] and in assay [12] was “inactive” throughout.
Turning to `COc1cc2ncnc(Nc3ccc(F)c(Cl)c3)c2cc1NC(=O)C=CCN1CCCCC1`, in assay [1], the Potency was 11.8 µM (active). For the same compound, in assay [2], the remaining parasite growth % (stronger effect = lower value) is -0.218%. In assay [3], the activity, percent of control came out at 0.401%. Besides, the remaining proliferation (% of control), lower = more inhibition in assay [4] worked out at 0.28%. This compound also returned a parasite growth, % of DMSO control in assay [5] of 9.04%. Moreover, the parasite growth remaining, % of DMSO control (lower = more inhibition) in [6] came out at 8.26%. The compound also displayed a parasite growth, % of control (lower = inhibition) in assay [7] of 11%. The same compound showed a growth, % of control in [8] of 6.53%. In assay [9], this compound displayed a cell viability, % of control (lower = more cytotoxic) of 10%. In assay [10], the viability (% of control) is 3.6%. Moreover, the Potency result in [11] and in assay [12] was “inactive” in each case.
Consider `CC(C)(C)c1cnc(CSc2cnc(NC(=O)C3CCNCC3)s2)o1`, for which the Potency in assay [1] was 4.18 µM (active). Moreover, the remaining parasite growth % (stronger effect = lower value) in [2] stood at 9.96%. In addition, the activity, percent of control in assay [3] was 6.95%. Also, the remaining proliferation (% of control), lower = more inhibition in assay [4] is 7.19%. The parasite growth, % of DMSO control in assay [5] was determined as 11.9%. In addition, in [6], the parasite growth remaining, % of DMSO control (lower = more inhibition) worked out at 13%. This compound showed a parasite growth, % of control (lower = inhibition) in assay [7] of 24.1%. The same compound returned a growth, % of control in [8] of 12.8%. In assay [9], this compound had a cell viability, % of control (lower = more cytotoxic) of 1.75%. Also, in [10], the viability (% of control) was 1.24%. For the same compound, the Potency entry in [11] and in [12] was “inactive” throughout.
`CCCNC(=O)Nc1ccc(Oc2ncnc3cc(OC)c(OC)cc23)cc1Cl` showed a cell viability, % of control (lower = more cytotoxic) in [9] of 69.6%. The viability (% of control) in assay [10] was 92.7%. Moreover, the Potency entry in assay [11] and in assay [12] was “inactive” each time.
